From PubChem
L3MBTL1 block: inhibitors of human L3MBTL1 | Q9Y468 | AlphaScreen L3MBTL1–H3K9me1 peptide binding | Potency, µM (highest dose often 57.1 µM), inactives show at the highest dose activity, negative = inhibition, actives largely listed as inhibitors | 230,000 tested, 0.66% active; also: % is scaled to controls: 0 for no effect and ±100 for the full control effect; nearly all actives have a fitted effect of over 60% in size
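AlphaScreen proximity signal between nickel-chelate acceptor and streptavidin donor beads (final 10 ug/mL) reports binding of 50 nM L3MBTL1 to 75 nM biotin-H3 K9me1 peptide; complex incubated with compounds 30 min at room temperature; cefsulodin titration as control.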
HP1b chromo inh: blocks HP1-beta chromodomain binding to methylated histone tails; 390,000 tested, 0.56% active; Potency, µM (highest dose often 114 µM), for inactives: at the top dose activity change, negative = inhibition, hits mostly inhibitors; P83916; AlphaScreen HP1-beta / biotin-H3K9me3 peptide binding; also: nearly all actives have a fitted effect of over 70% in size
Target sequence (P83916 whole entry, looked up): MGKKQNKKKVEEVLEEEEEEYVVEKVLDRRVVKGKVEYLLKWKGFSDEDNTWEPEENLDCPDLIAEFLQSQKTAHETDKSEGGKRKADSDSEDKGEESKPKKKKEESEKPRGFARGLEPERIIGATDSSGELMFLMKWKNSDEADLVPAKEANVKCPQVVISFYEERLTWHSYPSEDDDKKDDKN
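Compound inhibition of the preformed complex between 50 nM HP1-beta and 50 nM biotinylated H3K9me3 peptide was read by AlphaScreen. Buffer was PBS pH 7.4 with 0.01% Tween-20. Incubations ran 30 min at room temperature, with 10 ug/mL donor/acceptor beads.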
JMJD2A Tudor: JMJD2A Tudor domain (human) inhibition; Potency, µM (highest dose often 114 µM), for inactives: top-dose activity change, negative = inhibition, hits mostly inhibitors; AlphaScreen JMJD2A-Tudor / H3K4me3 peptide binding; 390,000 tested, 4.4% active; O75164; also: % is scaled to controls: 0 for no effect and ±100 for the full control effect; nearly all actives have a fitted effect of over 50% in size
BAZ2B inh: inhibitors of human BAZ2B bromodomain | AlphaScreen BAZ2B-H3K14Ac peptide displacement | Potency, µM (titrated, usually from 114 µM), for the others: at the top dose activity change, negative = inhibition, hits mostly inhibitors | 360,000 tested, 4.4% active | AID 504333; also: % is scaled to controls: 0 for no effect and ±100 for the full control effect; nearly all actives have a fitted effect of over 60% in size
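AlphaScreen displacement: compounds (up to 110uM) incubated 30 min at room temperature with a preformed 50 nM BAZ2B/50 nM biotinylated H3K14Ac peptide complex in PBS pH 7.4 with Tween-20. Donor and acceptor beads at 10 ug/mL final added, 20 min light-protected before reading.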
G9a inh: G9a (human) methyltransferase inhibition; 350,000 tested, 8.8% active; Potency, µM (doses to about 102 µM), for inactives: at the top dose activity, negative = inhibition, hits mostly inhibitors; Q96KQ7; G9a H3K9 monomethylation, AlphaScreen, 2 h; AID 504332; also: % is scaled to controls: 0 for no effect and ±100 for the full control effect; nearly all actives have a fitted effect of over 75% in size
Target sequence (Q96KQ7 913-1193 limits assumed): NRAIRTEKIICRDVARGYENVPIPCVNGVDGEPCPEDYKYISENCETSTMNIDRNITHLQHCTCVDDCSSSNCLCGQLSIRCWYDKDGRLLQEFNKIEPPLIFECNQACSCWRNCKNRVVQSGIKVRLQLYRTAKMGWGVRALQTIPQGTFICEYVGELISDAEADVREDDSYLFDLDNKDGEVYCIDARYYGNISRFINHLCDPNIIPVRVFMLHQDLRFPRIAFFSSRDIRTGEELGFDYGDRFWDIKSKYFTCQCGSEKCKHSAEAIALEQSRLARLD
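G9a (20 nM) preincubated 15 min RT with compounds, then 500 nM biotinylated H3K9 peptide and 20 uM SAM added; 2 h RT reaction. Monomethyl-H3K9 product detected by AlphaScreen with anti-H3K9me1 antibody, streptavidin donor and anti-rabbit IgG acceptor beads.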
Sfp inh: inhibitors of Bacillus subtilis Sfp phosphopantetheinyl transferase; Potency, µM, without a hit: largest response in the series, negative = inhibition, usual class: inhibitors; Q9F4F7; AID 1490; 310,000 tested, 3.5% active; Biochemical Sfp PPTase activity, qHTS;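 also: the enzyme is Sfp with the accession as filed and its product quenches rhodamine fluorescence; 0% = enzyme reaction without inhibitor and -100% = no enzyme wells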
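Sfp 15 nM + cpd, 15 min RT; start w/ rhodamine-CoA 5 uM, BHQ-2-YbbR 12.5 uM (final); 50 mM Hepes pH 7.6, 10 mM MgCl2, 0.01% NP-40, 0.01% BSA; read 525/598 nm at 0 and 30 min.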
Active calls of the source: *; ? = inconclusive; / = no result shown; [ ] = dose if it differs, or a comment. Only some compounds are listed: those with a hit (about 12% of all), similar ones and a draw of the others. Calls follow the shape of the dose curve; as a rule, active = well fitted curve in the direction sought with a large enough effect; inconclusive = small, poorly fitted or top-dose-only effect, or another doubt; inactive = no such curve, though single readings can be large; an effect the other way counts as inactive or inconclusive. Potency is read from the fitted curve at half-maximal effect.

SMILES	L3MBTL1 block	HP1b chromo inh	JMJD2A Tudor	BAZ2B inh	G9a inh	Sfp inh
CCOC(=O)C1CCN(C(=O)CCC(=O)NNc2nc3ccccc3c3nc(C)nn23)CC1	/	43.9%	-0.7%	-9.6%	44.7µM*	13.3%
COc1ccc(CNC(=O)CCCN2C(=O)CCn3nc(-c4cn(C)c5ccccc45)cc32)cc1	/	19.9%[57 µM]	-15.7%	-12.4%	7.9%[59 µM]	/
CCN(CC)CCCC(C)NC(=O)c1c(NC(=O)c2ccccc2)sc2c1CCCC2 (configuration not stated)	-1.0%	-10.4%	44.7µM*	-13.9%	79.4µM*	-18.5%
CN(Cc1c(F)cccc1Cl)C(=O)CCc1c[nH]c2ccccc12	/	-17.3%	?	70.8µM*	?	12.2%
N#Cc1nc(COc2ccc(Cl)cc2)oc1NCc1ccc2c(c1)OCO2	/	?	-14.2%	?	28.2µM*	16.2%
COc1ccc(CCn2c(C)ccc2C)cc1OC	-5.9%	/	/	-8.2%	-6.4%[59 µM]	13.9%
Cc1ccc(Nc2nc(C(N)=O)c(NC(=O)c3ccccc3Br)s2)cc1	/	3.6%[57 µM]	-10.1%	9.0%	-23.1%[59 µM]	/
O=[N+]([O-])c1ccc(NC(=S)N2CCN(S(=O)(=O)c3ccccc3)CC2)cc1	/	-2.3%	?	-30.4%	50.1µM*	10.2%
O=C(NNc1nc2ccccc2s1)Nc1ccccc1	-1.3%	21.5%	-21.2%	-33.8%	1.8%[59 µM]	3.5%
COc1ccc(NC(=O)C2CCN(C3=NS(=O)(=O)C(c4ccc(C)c(C)c4)=C3C)CC2)cc1OC	/	45.2%	-15.7%	-2.8%	7.5%[59 µM]	/
CC1CCN(C(=O)COC(=O)c2cc([N+](=O)[O-])ccc2N2CCOCC2)CC1	2.5%	9.3%	-5.5%	8.6%	-5.8%[0.501 µM]	/
Cc1cccc(NC(=O)CSc2ncnc3nc[nH]c23)c1C	-0.8%	33.1%	-29.8%	-34.0%	44.7µM*	17.1%
COc1cccc(CN2C(=O)c3ccccc3Sc3ccc(C(=O)NCc4ccccc4)cc32)c1	/	27.5%	-5.7%	/	-0.7%[59 µM]	/
CCS(=O)(=O)Nc1cccc(C2=NN(S(=O)(=O)c3ccc(F)cc3)C(c3cccs3)C2)c1 (configuration not stated)	-9.1%	31.1%	-14.0%	-11.2%	-29.1%[59 µM]	6.7%
COc1cccc(CNc2ccc3[nH]c(=O)[nH]c3c2)c1OCc1ccccc1	-18.3%	?	39.8µM*	44.7µM*	/	-23.1%
Cc1ccc(Nc2nc(NCc3ccco3)c3ccccc3n2)cc1	/	0.4%	?	-37.0%	?	10µM*
CCN1CCN(c2nnc(-n3cccc3C(=O)Nc3cccc(OC)c3)s2)CC1	/	31.2%	-9.7%	-8.5%	-29.2%[59 µM]	/
COc1ccc(-n2c(SCC(=O)NCc3ccccc3)nc3c([nH]c4ccccc43)c2=O)cc1	/	18.4%[57 µM]	-10.0%	-1.6%	1.8%[59 µM]	/
CC(CC(=O)Nc1ccc(F)cc1)S(=O)(=O)c1cc2c3c(c1)CCN3C(=O)CC2 (configuration not stated)	/	0.4%	-7.1%	0.5%	7.6%[59 µM]	/
CC1(C)Cc2nc3sc(C(=O)O)c(N)c3cc2CS1	/	/	/	/	50.1µM*	-23.4%
O=C(Nc1cccc(C(F)(F)F)c1)C1CCCN(S(=O)(=O)c2cccc3nsnc23)C1 (configuration not stated)	/	16.2%	-6.0%	/	-29.9%[59 µM]	/
CCc1ccc(NC(=O)N2CCOc3ccc(Cl)cc32)cc1	/	57.3%	-4.9%	-6.1%	4.0%[59 µM]	/
CCOc1ccc(/C=N/n2cc(-c3ccccc3)[nH]c2=S)cc1	-28.8%	?	-28.0%	-19.3%	?	5.9%
CSc1ccc(CCNC(=O)c2ccc(-c3nc(COc4ccc(C)cc4)c(C)o3)cc2)cc1	/	39.9%	2.8%	1.2%	?	/
Nc1ccc(S(=O)(=O)N2CCCC2C(=O)O)cc1 (configuration not stated)	/	13.3%	-12.2%	-30.6%	-49.5%	79.4µM*
SMILES	L3MBTL1 block	HP1b chromo inh	JMJD2A Tudor	BAZ2B inh	G9a inh	Sfp inh
O=C1N=C(N2CCOCC2)S/C1=C1\C(=O)N(Cc2ccccc2)c2ccccc21	-1.0%	26.8%	-15.3%	21.2%	14.6%[59 µM]	-7.8%
O=C(Nc1ccc(N2CCOCC2)cc1N1CCOCC1)c1ccc([N+](=O)[O-])cc1	0.2%	24.3%	-11.5%	2.4%	-1.3%	20.0%
Cc1ccc(S(=O)(=O)Oc2ccccc2/C=C2\SC(=O)NC2=O)cc1	-5.9%	24.6%	-17.5%	?	50.1µM*	17.5%
O=C(CCCc1ccccc1)Nc1ccc(S(=O)(=O)N2CCOCC2)cc1	/	45.3%	3.1%	-16.8%	/	3.6%
O=c1c(-c2ccc(F)cc2)nc2cnc(N3CCOCC3)nc2n1C1CC1	/	/	/	/	10.8%[0.501 µM]	27.3%
O=C1[C@@H]2[C@H](Cc3ccc(O)cc3)N[C@]3(C(=O)Nc4ccccc43)[C@@H]2C(=O)N1c1ccc(F)cc1	-0.9%	/	/	1.9%	?	13.2%
O=C(O)CC(c1cccc(Cl)c1)n1cccc1 (configuration not stated)	/	0.7%	89.1µM*	-4.7%	-17.4%	-10.4%
CN1CCc2nc(SCCOc3ccccc3)c(C#N)cc2C1	-7.8%	30.7%	-8.8%	2.6%	?	-8.8%
O=S(=O)(c1ccc2ccccc2c1)N1CCN(c2ccc(O)cc2)CC1	-28.2%	?	35.5µM*	/	/	/
O=C(Nc1ccc(N2CCOCC2)c(C(=O)O)c1)c1ccco1	/	/	/	-0.9%	56.2µM*	12.1%
O=C(CCl)N(Cc1cc(=O)[nH]c2ccccc12)c1ccccc1	/	6.2%	-28.9%	-4.4%	39.8µM*	-25.0%
COC(=O)[C@@H]1[C@@H](C#N)C2(c3ccccc3-c3ccccc32)N(c2ccc(Cl)cc2)N1C#N	-6.2%	?	17.8µM*	?	?	?
Cc1ccccc1OCC(=O)NCC(=O)OCC(=O)c1ccc(Br)cc1	/	13.4%[57 µM]	-12.3%[57.1 µM]	/	/	/
COc1ccc(OCC(=O)NNC(=S)NC(=O)C2CCCCC2)cc1	/	/	/	-7.1%	12.6µM*	10.9%
CN1CCC(N(C)S(=O)(=O)c2ccc(NC(=O)COc3cccc(Cl)c3)cc2)CC1	-7.4%	-2.4%	-22.3%	2.9%	39.8µM*	/
N#Cc1c(NC(=O)c2cccc(S(=O)(=O)Nc3ccc(C(=O)O)cc3)c2)sc2c1CCCC2	-0.1%	-6.4%	-35.9%	56.2µM*	50.1µM*	2.3%
COc1ccc(NC(=O)Cn2ccn(-c3ccc(C)c(C)c3)c(=O)c2=O)cc1Cl	/	21.7%	28.9%	-10.7%	1.4%[59 µM]	/
